Many of the other results were omitted from the sample, so hits are more common in it than they were.
NSD2 block = NSD2 (human) methyltransferase inhibition | O96028 | NSD2-SET H3K36me1 DELFIA fluorescence, biochemical | inhibition, % at 12.5 µM | 44,000 compounds, 0.07% hits; in the data active = inhibition above about 54%, passing the limit was not always enough;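 also: inhibitors reduce the monomethyl H3K36 fluorescence signal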
Starred values were filed as active, the others as inactive.

`COC(=O)C1=CO[C@@H](O[C@@H]2O[C@H](CO)[C@@H](O)[C@H](O)[C@H]2O)[C@H]([C@H](C)OC(C)=O)[C@@H]1CC(=O)O` gave NSD2 block -89.
For COC(=O)CNc1c(F)c(F)nc(F)c1F the results were NSD2 block -2.
For O=C1C[C@@](C(=O)NCc2ccccc2)(c2ccc([N+](=O)[O-])cc2)[C@@H](c2ccc(CO)cc2)N1C1CCCCC1 the results were NSD2 block 7.
CC1(C)CC[C@]2(C(=O)O[C@@H]3O[C@H](CO)[C@@H](O)[C@H](O)[C@H]3O)CC[C@]3(C)C(=CCC4[C@@]5(C)C[C@@H](O)[C@H](O)[C@@](C)(CO)C5[C@H](O)C[C@]43C)C2[C@@H]1O (stereo not given in full) was read as NSD2 block 62*.
`COC1OC2c3cc4c(cc3CCN(C)C2c2ccc3c(c21)OCO3)OCO4` (stereo not given) gave NSD2 block -2.
`O=C(O)CCCCCCC(=O)N/N=C/c1ccc(O)cc1Br` gave NSD2 block 0.
Screening CC1OC(O[C@H]2[C@@H](O)C[C@@]3(C)C([C@H](O)C[C@]4(C)C3CC=C3[C@@H]5CC(C)(C)CC[C@]5(C(=O)OC5OC(C)C(OC6OCC(OC7OCC(O)C(OC8OCC(O)C(O)C8O)C7O)C(O)C6O)C(O)C5O)CC[C@]34C)[C@]2(C)CO)C(O)C(OC2OC(CO)C(O)C(O)C2O)C1O (stereo not given in full) returned NSD2 block -4.
For COC(=O)C1=COC(O[C@@H]2O[C@H](CO)[C@@H](O)[C@H](O)[C@H]2O)[C@H]2[C@@H]1[C@H](OC(=O)CCc1ccc(O)cc1)C[C@]2(C)O (stereo not given in full) the results were NSD2 block 4.
For COc1cc(C2c3c(cc(OC)c(O)c3OC)CC(CO)C2COC2OCC(O)C(O)C2O)cc(OC)c1O (stereo not given) the results were NSD2 block 39.
CCN(CC)CCOc1ccc(/C(=C(\Cl)c2ccccc2)c2ccccc2)cc1 was read as NSD2 block 2.
Screening O=C(/C=C/c1ccc(O)cc1)O[C@@H]1CC(O)(C(=O)O)C[C@@H](OC(=O)/C=C/c2ccc(O)cc2)C1O (stereo not given in full) returned NSD2 block 63*.

Screening data as filed in PubChem BioAssay.
